VACV Venus inh: qHTS for Stage-Specific Inhibitors of Vaccinia Orthopoxvirus: Venus Reporter Primary qHTS; Vaccinia virus Venus reporter expression, fluorescence; Potency, µM (highest dose often 36.5 µM), inactives show at the highest dose activity change, negative = inhibition, hits mostly inhibitors; 330,000 compounds, 0.46% hits; AID 720580, 2013; calls by dose curve; tested in A549 cells; further: potency means the concentration at half of the fitted maximal effect; on the % scale 0 is the no-effect control and ±100 the full control effect; nearly all actives have a fitted effect of over 30% in size
Shiga toxin inh: A qHTS for Small Molecule Inhibitors of Shiga Toxin. Vero cells, Shiga toxin protein synthesis inhibition reporter. inhibition, % at 38.7 µM. 290,000 compounds, 9.2% hits. AID 2315, 2010; in the data active means inhibition mostly above about 28%, no sharp cut-off; inactive means mostly below about 43%; further: 0% is about no effect
Cycloheximide cs: Cycloheximide Counterscreen for Small Molecule Inhibitors of Shiga Toxin. max response, %. AID 2314, 2010. cell reporter, cycloheximide protein synthesis inhibition counterscreen. 300,000 compounds, 12% hits; in the data active means max response mostly above about 13%, no sharp cut-off; inactive means mostly below about 14%; further: read at 38.3 µM for the half of the compounds with a filed dose; 0% is about no effect
Vaccinia mCherry: qHTS for Stage-Specific Inhibitors of Vaccinia Orthopoxvirus: mCherry Reporter Primary qHTS; Potency, µM (doses to about 36.5 µM), for inactives: at the highest dose activity change, negative = inhibition, most hits filed as inhibitors; 310,000 compounds, 0.63% hits; Vaccinia virus mCherry reporter infection, fluorescence; calls by dose curve; tested in A549 cells; further: potency means the concentration at half of the fitted maximal effect; on the % scale 0 is the no-effect control and ±100 the full control effect; nearly all actives have a fitted effect of over 35% in size
Lassa entry inh: qHTS for Inhibitors of binding or entry into cells for Lassa Virus; Potency, µM (titrated, usually from 37.9 µM), without a hit: at the highest dose activity change, negative = inhibition, usual class: inhibitors; Lassa virus pseudotype entry inhibition, cell reporter; 300,000 compounds, 1.2% hits; calls by dose curve; tested in HEK293 cells; further: potency means the concentration at half of the fitted maximal effect; on the % scale 0 is the no-effect control and ±100 the full control effect; nearly all actives have a fitted effect of over 50% in size
Marburg entry inh: qHTS for inhibitors of binding or entry into cells for Marburg Virus | Marburg virus pseudotyped entry inhibition, cell reporter | Potency, µM (doses to about 37.8 µM), for inactives: top-dose activity change, negative = inhibition, hits mostly inhibitors | 300,000 compounds, 1.8% hits; calls by dose curve; tested in HEK293 cells; further: potency means the concentration at half of the fitted maximal effect; on the % scale 0 is the no-effect control and ±100 the full control effect
The depositor's hits bear a star; [ ] = another dose, or the depositor's remark. This is one part of a sample in which hits are shown more often than they occur.

How did COc1ccc2c(c1)O/C(=C\c1ccccc1C)C2=O do in these assays?
VACV Venus inh: -14%; Shiga toxin inh: 66*; Cycloheximide cs: 31*; Vaccinia mCherry: inactive; Lassa entry inh: -28%[46.1 µM]; Marburg entry inh: 0%[46.1 µM]

How did CCCNCc1cc(OC)c(OCC(=O)Nc2ccccc2)cc1Br do in these assays?
VACV Venus inh: -10%; Shiga toxin inh: -11; Cycloheximide cs: 10; Vaccinia mCherry: inactive; Lassa entry inh: -2%[46.1 µM]; Marburg entry inh: inconclusive

What do the screens show for `O=C(N/N=C1\CCc2ccccc21)c1ccncc1`?
VACV Venus inh: -22%; Shiga toxin inh: 56*; Cycloheximide cs: 46*; Vaccinia mCherry: 1%; Lassa entry inh: -3%; Marburg entry inh: 25%

What do the screens show for `CCCOc1ccc(-c2nc(SC)[nH]c(=O)c2C#N)cc1OC`?
VACV Venus inh: -8%; Vaccinia mCherry: -11%; Lassa entry inh: inconclusive; Marburg entry inh: inconclusive

What do the screens show for `O=C(N/N=C/c1ccc2cccnc2c1)c1ccco1`?
VACV Venus inh: 8%; Shiga toxin inh: 72*; Cycloheximide cs: 25; Vaccinia mCherry: -10%; Lassa entry inh: inconclusive; Marburg entry inh: inconclusive

How did NC(=O)c1cc2c(s1)-c1cc(Cl)ccc1SC2 do in these assays?
Shiga toxin inh: 51; Cycloheximide cs: 20*

What do the screens show for `COC(=O)c1cc(NC(=O)/C=C/c2ccc3c(c2)OCO3)cc(C(=O)OC)c1`?
Shiga toxin inh: -2; Cycloheximide cs: -2; Lassa entry inh: inconclusive; Marburg entry inh: inconclusive

Results for CC(C)c1cc(C(=O)Nc2cccnc2)no1 ?
Shiga toxin inh: 48*; Cycloheximide cs: 37*; Lassa entry inh: inconclusive; Marburg entry inh: inconclusive

Results for CC(=O)Nc1ccc(S(=O)(=O)c2ccc(N)cc2)cc1N ?
VACV Venus inh: -6%; Shiga toxin inh: -16; Cycloheximide cs: -3; Vaccinia mCherry: 3%

Results for O=C(NCC(=O)N1CCN(c2ccccc2)CC1)c1ccccc1 ?
VACV Venus inh: -11%; Shiga toxin inh: 53*; Cycloheximide cs: 11*; Vaccinia mCherry: -8%; Lassa entry inh: 12%[46.1 µM]; Marburg entry inh: 12%[46.1 µM]

What do the screens show for `O=C(NNC(=O)C1C2C=CC(C2)C1C(=O)O)c1ccccc1O` (stereo unspecified)?
VACV Venus inh: 1%; Shiga toxin inh: 50*; Cycloheximide cs: 17*; Vaccinia mCherry: -27%; Lassa entry inh: 10%[46.1 µM]; Marburg entry inh: 8%[46.1 µM]

How did O=C1C(C=NCc2ccccn2)=C(O)c2ccccc21 do in these assays?
VACV Venus inh: -4%; Shiga toxin inh: 136*; Cycloheximide cs: 59*; Vaccinia mCherry: -12%; Lassa entry inh: inconclusive; Marburg entry inh: 8%

How did CCN(CC)c1ccc(/C=C2\C(=O)NC(=S)N(C)C2=O)o1 do in these assays?
VACV Venus inh: 143%; Shiga toxin inh: 110*; Cycloheximide cs: 45*; Vaccinia mCherry: -9%; Lassa entry inh: 24%[46.1 µM]; Marburg entry inh: inconclusive

Results for CCC1C(=O)NCCN1Cc1ccc2c(c1)CN(Cc1cccc(OC)c1)CCO2 (stereo unspecified) ?
VACV Venus inh: 4%; Vaccinia mCherry: -2%

How did CCCCCC(=O)N1C[C@@H](O)[C@H](n2cc(-c3ccc(F)cc3)nn2)C[C@H]1c1ccc(C)cc1 do in these assays?
Lassa entry inh: 9%[46.1 µM]

How did CCOc1ccc(-n2c(C)nc3cc(C(=O)NCC4CCCO4)ccc32)cc1 (stereo unspecified) do in these assays?
VACV Venus inh: -7%; Shiga toxin inh: -10; Cycloheximide cs: 2; Vaccinia mCherry: -13%; Lassa entry inh: 5µM*; Marburg entry inh: inconclusive

What do the screens show for `O=C(Cc1ccc(Cl)cc1)Nc1ccc(Cl)cn1`?
VACV Venus inh: 7%; Shiga toxin inh: 67*; Cycloheximide cs: 44*; Vaccinia mCherry: 7%; Lassa entry inh: -22%[46.1 µM]; Marburg entry inh: -1%[46.1 µM]

How did O=C(c1ccccc1)c1cn(Cc2ccc(F)cc2)c2ccccc2c1=O do in these assays?
VACV Venus inh: -15%; Vaccinia mCherry: -8%; Lassa entry inh: inconclusive; Marburg entry inh: inconclusive

Results for CC(=O)C[n+]1cccc(Br)c1 ?
VACV Venus inh: -9%; Vaccinia mCherry: 43%

What do the screens show for `O=C1C2CCN(CC2)C1Cc1ccc(OCc2ccccc2)cc1` (stereo unspecified)?
VACV Venus inh: -8%; Shiga toxin inh: 22; Cycloheximide cs: 23*; Vaccinia mCherry: -10%; Lassa entry inh: 4%; Marburg entry inh: inconclusive

Results for COCCC(=O)N1CCC(Oc2ccc(C(=O)NCc3ncc(C)[nH]3)cc2)CC1 ?
VACV Venus inh: -14%; Shiga toxin inh: -8; Cycloheximide cs: -1; Vaccinia mCherry: -11%; Lassa entry inh: 2%; Marburg entry inh: 21%

What do the screens show for `C=C=CCCN1C(=O)NC(c2ccccc2)C(C(=O)OC)=C1C` (stereo unspecified)?
Marburg entry inh: -18%[14.2 µM]

How did CCOc1nc(NCc2ccco2)nc(Nc2ccccc2F)n1 do in these assays?
VACV Venus inh: -13%; Shiga toxin inh: active; Cycloheximide cs: 27*; Vaccinia mCherry: -4%; Lassa entry inh: 10%; Marburg entry inh: inconclusive

Results for COc1ccc(C2CC(c3ccccc3)=NN2c2ccc(S(N)(=O)=O)cc2)cc1OC (stereo unspecified) ?
VACV Venus inh: -20%; Shiga toxin inh: -11; Cycloheximide cs: 7; Vaccinia mCherry: inconclusive; Lassa entry inh: 11µM*; Marburg entry inh: inconclusive

Results for Cc1ccc(C)c(OCc2cc(C(=O)NC(C)c3cnn(C)c3)no2)c1 (stereo unspecified) ?
VACV Venus inh: -22%; Shiga toxin inh: 17; Cycloheximide cs: 11; Vaccinia mCherry: -22%; Lassa entry inh: -2%[46.1 µM]; Marburg entry inh: -1%[46.1 µM]

What do the screens show for `Cn1c(SCc2nc3ccccc3[nH]2)nnc1-c1cccnc1`?
Shiga toxin inh: 31; Cycloheximide cs: 14; Lassa entry inh: -2%; Marburg entry inh: inconclusive

What do the screens show for `COC(=O)Cn1cnc2c(cnn2-c2ccc(C)cc2)c1=O`?
Shiga toxin inh: 69*; Cycloheximide cs: 48*
